# Test results as given in PubChem BioAssay (NCI).
# About 83,000 compounds went through this panel and 20% of them were active in at least one assay; those are over-represented in the sample as a whole.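 Cell lines were cultured in 96-well plates, exposed to a single compound concentration, and assessed for percent growth 48 hours later.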 Unmarked numbers belong to inactive results. Calls of active or inactive are those of the source. Rule for the calls: active = growth percent below 10; inactive = the rest.
# Test system: HL-60(TB) leukemia
# Test: NCI-60 one-dose screen, 48 h (100 = growth as untreated, 0 = no growth, -100 = all killed)
# Settings: 10 µM unless noted
row,SMILES,growth
1,COc1ccc(-c2nc(SCC(C)C)nc(N/N=C\c3ccc(F)cc3)c2C#N)cc1,83.4%
2,C/C(=N\NC(=O)c1sc(=S)n(C)c1N)c1cc2ccccc2o1,26.6%
3,C=C(C)[C@@H]1CC[C@]2(C(=O)NCC#CCN3CCN(C)CC3)CC[C@]3(C)[C@H](CC[C@@H]4[C@@](C)(CCC#N)[C@H](C(=C)C)CC[C@]43C)[C@@H]12,10.9%
4,CCCCCCCCCCCCCCCCCCOc1ccccc1N,2.15% (active)
